Among all 53,000 sequences or so, about 3,700 (7%) were called active.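 The calls were made as follows: active = gene knockdowns whose robust z-score for IL-1 alpha signal is at least 2 or at most -2, so actives lie on both sides; inactive = the rest.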 This excerpt belongs to a sample that is enriched for actives.

This experiment in a line: Components of the Cytosolic LPS Sensing Pathway: Gene Identification via Genome-wide siRNA Screen.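 Also: robust z of the log signal after scaling to non-targeting control siRNA wells of the plate.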 The note with it: RAW264.7 macrophages, IL-1a HTRF, actives lie on both sides, screened at 100 nM (by protocol), cells primed 5 h with Pam3CSK4 first. A digest of the protocol:
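Cells (RAW264.7, 1×10^4 per well) were transfected with siRNA at 100 nM and cultured 48h at 37 degrees C. Pam3CSK4 was added for 5 hours; LipidA transfection followed for 24 hour. IL-1a was then measured by HTRF.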
(TR-FRET usually uses a lanthanide donor and a delayed reading to cut background.)
GGACUACUCCAGAAAGCUUTT against Wdfy3: the z-score is -0.0605 (inactive). On to CCAUUUGACAAGACUGCCATT against Ppp6r1, for which the z-score is 0.921 (inactive). In the case of GGCACGAGGCAGAAUUUUATT against Kctd3, the z-score is 0.696 (inactive). In the case of GGCUGUGAGAUAGAUCUAATT against Arhgef40, the z-score is 2.07 (active). With GGAAGUACAAACUACUAGUTT against Mcmbp, the z-score was -0.393 (inactive). As for GGUGGUGACCUUGGAUGUUTT against Gstp3, the z-score was -0.00982 (inactive). GGCAAUGGAAGUUGGAACATT against Ptch1: the z-score is -2.15 (active). For the sequence GGAACACUGGGAACGUAUCTT against Ifnk, the z-score is 0.00139 (inactive).

GGUAGUGAUUACGAACCAATT against Hey1: the z-score is 0.605 (inactive). Consider UACUACAACCGCACAGUGATT against Tmc6, for which the z-score was 0.522 (inactive). On to GGACCAUAAAGUGUUACUATT against Tnrc6b, for which the z-score is 0.526 (inactive). With GGCUGAAGUUACUUUGGAUTT against Nup98, the z-score was -2.03 (active).

As for GGUGACUCCAAGAAUGUGGTT against Wfdc1, the z-score is -0.703 (inactive). Then “GGGUUUCUUGUUUCUUAGATT against Aldh6a1”, with -0.00669 (inactive); and GUUGAACAAUCUUGUCCUGTT against Rps25, with 0.518 (inactive); and GGUCUACUUCUUUUUUACGTT against Sema4d, with 0.467 (inactive). Then CGUUUGACCAAAACAGAAUTT against Fbxw10, with 0.709 (inactive); and GGAAACCAUCUUUGAACUUTT against Specc1l, with 0.54 (inactive).

Take GGUUCAACGCAAAGUUCGCTT against Aldh4a1: the z-score was 0.347 (inactive). Consider GGAGAAGACACAGAGAACCTT against Pkd2l1, for which the z-score was 0.645 (inactive). Then GCUGAGGAAAUGCGAAGUCTT against Tmem98, with 0.0406 (inactive); and GCCAUGUCAAUCAAUCACUTT against Nucks1, with -2.57 (active); and GCUGCUUUACUUAAGAGUUTT against Srf, with 0.625 (inactive). Regarding GCAAACCUUCGGUCUUGCCTT against Cd5l, the z-score was -0.364 (inactive). In the case of GCACCUCCUGGGAUUACAUTT against Crp, the z-score was 0.412 (inactive). Then GCAAGUGACGGUUUAUCUGTT against Las1l, with -1.68 (inactive).

GCCCUGUACCUUUUAGCUUTT against Olfr704: the z-score was -0.306 (inactive). For GGUAUGCACUCACACCAGATT against Mus81, the z-score is 0.73 (inactive). As to GGACAGUUCUAAAAUUCCCTT against Olfr780, the z-score was -1.73 (inactive).

Take GGCAAAAUUUGUGUGCAAATT against Mrc1: the z-score was 1.02 (inactive).

Regarding CCCAUGGAAAUCCUCAGUATT against Ctsa, the z-score is -2.1 (active). Take GGUGGAUGAAGAGUAUAAGTT against Phka2: the z-score was 0.338 (inactive). Then GCAAGCCAACUGACCAUCATT against Nudt2, with 0.486 (inactive); and GGAAAUCUUCAUGAUCAGUTT against Fam24b, with -2.24 (active); and GCCACUCUUUAAGAAUCUATT against Abcf1, with -0.552 (inactive). As to GGAGCUGGACAAGUUCAUGTT against Clrn1, the z-score was -0.994 (inactive).

With GGAAUUCAUCUGUGGUCUCTT against Trim50, the z-score was -0.559 (inactive). As to GCAGUGGUAGAACAUCCAATT against Bhmt2, the z-score is 0.585 (inactive). Take CGUCCAUAGAACAAUUGCATT against Rnase12: the z-score is 2.82 (active). On to GGAGCAUUAUAUCAAUCCUTT against Zfp111, for which the z-score was 2.16 (active). Turning to GGCUUAAUUGCUAGCCAAGTT against Slc7a13, the z-score was 0.849 (inactive). As to GGAGAUUUCAUGAACUCUGTT against Srrm3, the z-score is -0.141 (inactive).

With GGCCUGAAAAGACUGAUAATT against Vmn2r26, the z-score was 1.18 (inactive). As to GCCCACCGACUUUAUUAACTT against Tfap2d, the z-score was 0.541 (inactive). Regarding GCUUACUAAGGUGAUAAUGTT against Il17d, the z-score is 0.0918 (inactive). As to GGAAAGAUCAUGGACAAGUTT against Dtna, the z-score was 2.06 (active). On to GGAACACAACUUCCUGUUCTT against Map11, for which the z-score is 1.05 (inactive). Then GGGAAGUAGCCAUCACACCTT against Ttbk1, with 0.768 (inactive). As for GGCUUAAGUAUUUUUCUGATT against Aktip, the z-score is -0.269 (inactive). For the sequence GGACAAUGGGAGCUAUCGATT against Gpld1, the z-score was -1.73 (inactive).

For GGCUGAAAAUGGGAAGCUUTT against Gm5069, the z-score is 0.0536 (inactive). For GGUGAUUUGAACUGUGAAATT against Tmem126a, the z-score is -0.963 (inactive). Take GGUGCAAAUGUUCUCAUCUTT against Mfsd4b1: the z-score was 2.11 (active).

Regarding GGAUUCCAGAUUAAAUGAUTT against Rfc1, the z-score is 1.09 (inactive). Then GGAACAGGCAACAUGAUUGTT against Nlgn3, with 0.376 (inactive). For GGUUUUUCAGCUUUGGAACTT against Decr1, the z-score is -0.822 (inactive). For GCACAACAAGCGAUGUCAUTT against Myo9b, the z-score was -2.13 (active). Then GGAGAAAUAAGUGCAGGUGTT against Rhox2a, with -0.622 (inactive); and GGAACAAAAACCAUUGUGATT against Gng7, with -1.49 (inactive); and CCUUUUGAGAGCUCCAGAUTT against Ptrh1, with -0.273 (inactive).

GCCGUGUUCAUGAAUAAACTT against Glce: the z-score is -0.392 (inactive). Then GGAAACAAGAUUACAUCAATT against Adamts2, with 2.04 (active); and GAUGUUCUGCAUCUACUUUTT against Olfr545, with 1.46 (inactive); and GGAACAAAGAGGUGAUGUUTT against Olfr109, with -0.949 (inactive). On to GGUGUACCAAGUGUUUUCATT against Faf2, for which the z-score is 3.08 (active).

Regarding GCUGAGUCCAUGUCUGUUGTT against Coro2a, the z-score was -0.119 (inactive). Take GCCAAAUGAACUAGCAAUATT against Golm1: the z-score is 0.0585 (inactive).

For the sequence GCCUUCAUGGGAUUUGUCUTT against Opn1sw, the z-score was -0.498 (inactive). Consider GGGUUGUCCUGAACUUUAATT against Npr1, for which the z-score is 0.236 (inactive). Take GGCAAACGAAACACUAGCATT against Cacna1d: the z-score is 4.94 (active). For GGGUUUAUUUGGUCAAGAUTT against Mpc2, the z-score is -0.349 (inactive).

GGGUAAAAGUAGCUGCCCUTT against Trp53inp2: the z-score is -0.401 (inactive).

For the sequence CCAGCCAGACUGAAAAAGCTT against Stmnd1, the z-score was -0.652 (inactive). As for GGUCACCACACGAUCUACATT against Slc4a4, the z-score was 3.14 (active). On to GGUUUUGACAUCACAUUCUTT against Mtfr2, for which the z-score was 1.34 (inactive).

As to GCUCCUGUGAUUGAUGCAGTT against Dync1h1, the z-score is 0.528 (inactive). Then GGUUAUGCAUUACUCUCUUTT against Prkdc, with 0.0207 (inactive).

With CCAAAGAAGGUGAGAUUUGTT against Clstn1, the z-score was -0.161 (inactive).

Consider GCUUUACUCCAGAUGGAUCTT against Chaf1b, for which the z-score was 3.23 (active). For the sequence CCACGUAGGUAAGUGUAGGTT against Oard1, the z-score was 0.81 (inactive). In the case of GCGCAGAAGAGGCUAUUAUTT against Asprv1, the z-score was -0.125 (inactive). Turning to CCUUCUAGAUGUCUUAAGATT against Zfp41, the z-score was -0.244 (inactive). Take GGCUUACGAUGAAAAUAAATT against Lca5: the z-score is -1.94 (inactive). On to GGACUUAUUUCUUUAAGGATT against Mmp17, for which the z-score was -0.567 (inactive). Then GGCCUUGAAGGAGUAUGAGTT against Atp2a3, with -2.62 (active); and GGAAACUUUCUAAAUGCUGTT against Pja1, with -0.0964 (inactive). GCCUCCUUUGCUUCAUUUCTT against Fcer1g: the z-score was 1.83 (inactive). In the case of GGCCAAGUUCCUUUGCAUATT against Lacc1, the z-score is 0.274 (inactive). As for GGAAGACAUUCACGAUUGUTT against Deptor, the z-score is -0.0976 (inactive). In the case of CCGACCUGAAGACCUUACATT against Tmem18, the z-score is -0.501 (inactive). Then CCACUACAAUGUAGCGACGTT against C1qtnf9, with -2.24 (active); and GGAUGUGCAAGGAAUCUCATT against Spint1, with 0.741 (inactive); and GGAGUUUAUGAGGAACUCGTT against Zwint, with -0.0598 (inactive).

GCCUACACCAGUCCUUUGATT against Baiap2l1: the z-score was 0.509 (inactive). For the sequence GGUAUUUGGAGUACCCUUUTT against Arhgap11a, the z-score is 0.196 (inactive).

For the sequence GGCAAUGAGAAAGUUACUCTT against Olfr1102, the z-score is 1.65 (inactive). GGAGGAAGAAACAACAAUGTT against Calhm5: the z-score is 0.76 (inactive).

As to GGGUCUACCACAUGUACAUTT against Slc16a6, the z-score is 2.23 (active). In the case of “GGUCUUCGCCACAUGGAAATT against Crkl”, the z-score was 0.436 (inactive). In the case of GGCUAUCUACAAAAUGGUGTT against Vsnl1, the z-score is -1.31 (inactive). In the case of “GCUGUUUUGAGGAGCCUUCTT against Zfp410”, the z-score is -0.962 (inactive). On to GGCUAUUUCUUUUUAUGCUTT against Ak4, for which the z-score was 0.911 (inactive). Consider GGCUAGAUGACAACCGCAUTT against Flrt1, for which the z-score is 1.13 (inactive). In the case of GCUCGAGUGUAAGAUCUGUTT against Rnf182, the z-score was 0.355 (inactive). With GGUUGUGACAAUGUGAUCCTT against Coro1a, the z-score was -2.22 (active). For the sequence CCUGAUGUUAUUCCUUUUATT against Klhl20, the z-score was -0.524 (inactive).

“GGCCACUUGUCUCAUUGUGTT against Xlr4c”: the z-score was -1.93 (inactive).

Consider GGCAUGUGGUUGAAGGCCUTT against Fank1, for which the z-score was -0.337 (inactive).

The values above are taken from PubChem BioAssay AID1508600 (Functional Genomics Laboratory (NCATS/FGL), 2020).
